Bioassay records from PubChem.
PostGolgi ctrl: inhibits growth of the yeast control strain. efflux-deficient yeast background strain, growth absorbance A615, 16 h. inhibition, % at 10 µM. hit rate 5% among 98,000
Cav32 inh: human Cav3.2 channel inhibition, primary screen; O95180; Cav3.2-expressing cells, Fluo-4 calcium fluorescence FDSS; active compounds read low; B-score at 10 µM; hit rate 4% among 100,000;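 active means single-dose well whose peak fluorescence ratio is a statistical outlier from its plate by either plate-standardised score or position-corrected B-score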
PLAP activator: activators of human placental alkaline phosphatase; purified PLAP enzyme, luminescent substrate read-out; active compounds read high; activation fold at 20 µM; AID 696; P05187; hit rate 1.2% among 96,000; in the data active means activation fold above about 2
D1 allo mod: D1 dopamine receptor (human) allosteric modulation | AID 641 | HEK293 D1, CRE-luciferase, dopamine EC30 potentiation; actives deviate in either direction | P21728 | hit rate 5.9% among 58,000 | B-score at 10 µM;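 active means luminescence count or its row- and column-corrected plate score outside the 99.7% band of the plate's sample wells, on either side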
Target sequence (P21728 whole entry, looked up): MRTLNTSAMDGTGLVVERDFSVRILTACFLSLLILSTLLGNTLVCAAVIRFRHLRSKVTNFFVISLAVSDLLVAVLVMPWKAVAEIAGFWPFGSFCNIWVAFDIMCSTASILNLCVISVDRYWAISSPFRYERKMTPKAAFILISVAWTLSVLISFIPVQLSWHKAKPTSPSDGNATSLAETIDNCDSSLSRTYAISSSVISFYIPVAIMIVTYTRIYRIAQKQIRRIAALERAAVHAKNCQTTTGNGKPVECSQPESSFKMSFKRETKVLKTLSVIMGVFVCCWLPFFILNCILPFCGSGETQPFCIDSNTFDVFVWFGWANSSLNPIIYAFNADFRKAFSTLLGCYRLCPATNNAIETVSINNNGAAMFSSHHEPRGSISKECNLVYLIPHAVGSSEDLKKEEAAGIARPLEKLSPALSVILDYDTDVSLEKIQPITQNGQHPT
PostGolgi yeast: growth inhibition of a yeast mutant, post-Golgi transport screen. post-Golgi transport phenotypic cell assay. inhibition, % at 10 µM. hit rate 0.9% among 98,000;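 further: yeast cells grown in 1536-well plates; yeast grown about 18 h at 30C before absorbance read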
hDAT+cocaine: modulates human dopamine transporter uptake under cocaine | Q01959 | hit rate 1.3% among 110,000 | LLC-PK1 hDAT cells, [14C]-dopamine uptake with cocaine IC80; actives deviate in either direction | B-score at 10 µM;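 active means Z score or B-score, a plate-position-corrected score, falls beyond the plate's 99.7% confidence bounds, in either direction; inactive means both scores lie inside the 99.7% bounds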
Of the large screens only hits and unclear results are named; the others gave an inactive call. This is a sample that favours compounds with a hit; in the whole collection about 12% have one here. Unless noted, no stated cut-off is given here; in the data, active means inhibition above about 30%; inactive means the rest.

CCCOc1cc(C)c(S(=O)(=O)n2ccc(C)n2)cc1C	Cav32 inh -3.8
COc1ccc(-n2c(Cc3cccn3C)nnc2SCC(=O)Nc2ccc(F)cc2)cc1	Cav32 inh -8.6
O=C(NCC1COc2ccccc2O1)c1ccc(Cl)cc1 (stereo not drawn)	PostGolgi yeast 58 (no result: D1 allo mod)
CCn1c(SCC(=O)N2CCc3ccccc32)nnc1-c1ccco1	none (no result: D1 allo mod)
COc1cc(-c2nnc3sc(Cc4ccccc4)nn23)cc(OC)c1OC	none
O=C(COc1ccc(S(=O)(=O)NC2CCCC2)cc1)N1CCCCCC1	none
CCOC(=O)c1c2n(c3c(NCc4ccccc4)ncnc13)CCCC2	PLAP activator 2.5, hDAT+cocaine 2.3
CCOC(=O)C1C(=O)CC(C)(O)C(C(=O)OCC)C1c1ccc(N(CC)CC)cc1 (stereo not drawn)	none (no result: PostGolgi ctrl, PLAP activator, D1 allo mod, PostGolgi yeast)
CCC(C)OC(=O)C1=C(C)NC(=O)CC1c1ccccc1OC (stereo not drawn)	none
COc1ccc(N2CCN(C(c3cccs3)c3nnnn3C3CCCC3)CC2)cc1 (stereo not drawn)	PostGolgi ctrl 78
COCCOC(=O)c1c(C)oc2ccc(NS(=O)(=O)c3ccc(C(=O)O)cc3)cc12	none (no result: PostGolgi ctrl, D1 allo mod, PostGolgi yeast)
COC(=O)c1ccc(-n2nnnc2SCc2nn[nH]n2)cc1	none
COC(=O)C(NC(=O)c1ccccc1Cl)(Nc1ncc(S(=O)(=O)c2ccc([N+](=O)[O-])cc2)s1)C(F)(F)F (stereo not drawn)	Cav32 inh -8.6 (no result: D1 allo mod)
CCCCOC(=O)CSC1=C(C#N)C(c2ccc3c(c2)OCO3)CC(=O)N1 (stereo not drawn)	PostGolgi ctrl 47 (no result: D1 allo mod, PostGolgi yeast)
O=C(CSCc1cnn(-c2ccccc2)c1-n1cccc1)N1CCN(Cc2ccccc2)CC1	none (no result: D1 allo mod)
Cc1cccc(C)c1NC(=O)C(c1cccs1)N(Cc1ccco1)C(=O)Cn1nnc2ccccc21 (stereo not drawn)	none
CCOC(=O)c1nc2cc3n(c(C)c-2c1C)C(C)C(CC)=C3C (stereo not drawn)	none (no result: PostGolgi ctrl, PLAP activator, D1 allo mod, PostGolgi yeast)
CCOC(=O)C1=C(N)N2C(=O)CSC2=C(C(=O)OC)C1	none (no result: D1 allo mod)
COc1cccc(CNC(=O)CSCc2cnn(-c3ccccc3)c2-n2cccc2)c1OC	Cav32 inh -6, PLAP activator 2.6 (no result: D1 allo mod)
CCCCOC(=O)c1ccc(NC(=O)c2ccc(F)cc2F)cc1	none (no result: PostGolgi ctrl, PLAP activator, D1 allo mod, PostGolgi yeast)
O=C1CC(c2ccccc2)NC(=O)N1 (stereo not drawn)	none (no result: D1 allo mod)
CN(C)C(=O)C(CCN1CCC(O)(c2ccc(Cl)cc2)CC1)(c1ccccc1)c1ccccc1	Cav32 inh -4.6 (no result: PostGolgi ctrl, PLAP activator, D1 allo mod, PostGolgi yeast)
CCC(CC)C(=O)Nc1cc(C)c2c(=O)oc3ccccc3c2n1	PostGolgi ctrl 33.9 (no result: D1 allo mod)
O=S(=O)(/N=C(/Nc1cccc2ccccc12)c1ccccc1)c1cccs1	Cav32 inh -4.6 (no result: D1 allo mod)
CCCOc1ccc(C2C(=O)N(C3CCCCC3)CC(=O)N2C2CC2)cc1OC (stereo not drawn)	none
CCCOc1ccc(-c2cnc(N)s2)cc1	none (no result: D1 allo mod)
Cc1nn(-c2ccc(Cl)c(Cl)c2)c(=O)c2ccccc12	PostGolgi ctrl 48.8 (no result: D1 allo mod)
COc1ccc(-n2c(-c3ccc(F)cc3)cnc2SCC(=O)NCc2ccco2)cc1	Cav32 inh -5.7 (no result: D1 allo mod)
COc1ccc(N(CC(=O)Nc2ccc3c(c2)OCCO3)S(=O)(=O)c2cccnc2)cc1	none
CN1CCN(c2ccccc2NC(=O)C(Cc2ccccc2)n2cccc2)CC1 (stereo not drawn)	none (no result: PLAP activator)
O=C(NC1CC2CCCC(C1)N2S(=O)(=O)c1ccccc1)c1ccccc1 (stereo not drawn)	none (no result: D1 allo mod)
CC1CCC(C(C)C)C(OC(=O)COC(=O)c2cccn2C)C1 (stereo not drawn)	none
Cc1ccc(S(=O)(=O)/N=C(/Nc2c(C)n(C)n(-c3ccccc3)c2=O)c2ccc(Cl)cc2)cc1	hDAT+cocaine 5.6 (no result: D1 allo mod)
CC1(C)CC(=O)c2cnn(-c3nc4ccccc4[nH]3)c2C1	PLAP activator 2.1
Cn1c(=O)[nH]c(=O)c2c1nc(Br)n2Cc1ccccc1Cl	none
CCCCCSc1nc2c(c(=O)[nH]c(=O)n2C)n1C	none
COC(=O)/C=C1\S/C(=N/NC(=O)c2ccccc2)NC1=O	PLAP activator 2.5 (no result: D1 allo mod)
COc1ccc(CNC(=O)Cn2nc(C(F)(F)F)c3c2CCC3)cc1	none
Cc1cccc(C)c1NC(=O)C(=O)NCCOc1ccc(Cl)cc1	Cav32 inh -3.6 (no result: D1 allo mod)
Cc1cc(C)cc(NC(=O)CSc2nnc(Cc3cccn3C)n2-c2ccc(F)cc2)c1	Cav32 inh -12.9, hDAT+cocaine 2.59
O=C1CN(c2ccccc2F)C(=O)CN1c1ccccc1F	PostGolgi ctrl 37
CCCCn1c(-c2ccccc2)cnc1SCC(=O)NCCc1ccc(OC)c(OC)c1	Cav32 inh -4.5 (no result: D1 allo mod)
c1cncc(-c2nc(NCC3COc4ccccc4O3)c3ccccc3n2)c1 (stereo not drawn)	PostGolgi ctrl 47 (no result: Cav32 inh, D1 allo mod, hDAT+cocaine)
O=C(c1ccc(Cn2c(=O)[nH]c3ccccc3c2=O)cc1)N1CCN(c2ccc(Cl)cc2)CC1	none
Cc1cccc(Oc2sc(C(=O)c3ccccc3)c(N)c2C#N)c1	none (no result: D1 allo mod)
C=CCSc1nc2c(c(=O)[nH]c(=O)n2C)n1CC	none
Cc1ccc(SCCNS(=O)(=O)c2ccc3c(c2)OCCO3)cc1	PostGolgi ctrl 46, Cav32 inh -6.9 (no result: PLAP activator)
Cn1c(SCc2nc3ccccc3c(=O)[nH]2)nnc1-c1ccco1	none
CN1CCN(c2ncnc3c2cnn3-c2ccc(Cl)cc2)CC1	D1 allo mod -6.2
C/C(=N\Nc1nc2c(s1)CCCC2)c1ccccc1	PLAP activator 2.3 (no result: D1 allo mod)
O=C(CNS(=O)(=O)c1ccc(Br)s1)NCC1COc2ccccc2O1 (stereo not drawn)	PostGolgi ctrl 95, PostGolgi yeast 68
CC1(NC(=O)N2CCCCC2)CCS(=O)(=O)C1 (stereo not drawn)	none
CCCCN(CCCC)S(=O)(=O)c1ccc(C(=O)Nc2nnc(CSC)o2)cc1	Cav32 inh -3.1
CCCn1c(N2CCN(CC(=O)Nc3ccc4c(c3)OCCO4)CC2)nc2ccccc21	Cav32 inh -4.54
COC(=O)C1=C(C)N=c2s/c(=C/c3ccoc3)c(=O)n2C1c1ccccc1 (stereo not drawn)	PostGolgi ctrl 59, D1 allo mod -3.6
CCCCn1c(SCC(=O)N2CCC(C)CC2)nc2cc(S(N)(=O)=O)ccc21	hDAT+cocaine 3.3
COc1cc(S(=O)(=O)N2CCOCC2)ccc1NC(=O)COC(=O)c1ccccn1	none
CCN(CC)C(=O)Cn1nc(-c2ccccc2O)nc1SCC(=O)Nc1ccc(OC)cc1	none
CC1Cc2ccccc2N1C(=O)CSc1nc(-c2ccco2)cc(C(F)(F)F)n1 (stereo not drawn)	none
COc1cc2c(cc1NC(=S)Nc1cccc(C(F)(F)F)c1)oc1ccccc12	none (no result: D1 allo mod)
CCN(CC)c1ccc2c(Cl)c(Br)c(=O)oc2c1	Cav32 inh -6.4
COc1cccc2c(=O)c3c(cnn3C)n(C)c12	PostGolgi yeast 42 (no result: Cav32 inh, hDAT+cocaine)
CC(=O)c1ccc(N2CCN(C(=O)c3cc4c(=O)n(C)c5ccccc5c4n3C)CC2)cc1	none (no result: PostGolgi ctrl, Cav32 inh, PLAP activator, PostGolgi yeast, hDAT+cocaine)
CCCCn1c(NCc2ccccc2O)nc2ccccc21	none
CC(C)Cc1nc2oc3c(N4CCN(CCO)CC4)ncnc3c2c2c1CCCC2	hDAT+cocaine 2.4
Fc1ccc(C(c2nnnn2Cc2cccs2)N2CCN(C3CCCCC3)CC2)cc1 (stereo not drawn)	PLAP activator 2.1
N#CCSc1ncnc2c1cnn2CCO	none (no result: D1 allo mod)
COc1ccc(/C=N/NC(=O)c2ccn[nH]2)cc1COc1ccc(F)cc1	none (no result: D1 allo mod)
